# According to PubChem BioAssay (NCI):
# The panel holds about 79,000 compounds, 15% with a hit somewhere; the sample as a whole holds those more often. Values without a mark were called inactive. Activity calls are given as the source filed them. Cut-off read from the data, not from the text of the source: active = growth inhibition above about 70%; inactive = the rest.
# Legend:
# [1] = NCI Yeast Anticancer Drug Screen. Data for the rad50 strain (AID 155);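 note: 0% = growth of vehicle-only cultures of the same strain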; settings: S. cerevisiae rad50 strain growth inhibition, stronger effect = higher value
# Outline: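 Inhibition values express reduced yeast growth in compound-treated cultures relative to vehicle-treated controls.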
# [2] = NCI Yeast Anticancer Drug Screen. Data for the mec2-1 strain (AID 157); settings: S. cerevisiae mec2-1 strain, stronger effect = higher value
# Outline: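 Yeast mec2-1 mutant treated with compound. Readout: growth inhibition vs vehicle controls.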
# [3] = NCI Yeast Anticancer Drug Screen. Data for the sgs1 mgt1 strain (AID 161);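 note: 0% = growth of cultures given vehicle only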; settings: S. cerevisiae sgs1 mgt1 strain, stronger effect = higher value
# Outline: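 Read-out: growth inhibition vs vehicle controls. Cells: mutant yeast strain deficient in DNA damage repair.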
# [4] = NCI Yeast Anticancer Drug Screen. Data for the cln2 rad14 strain (AID 165);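 note: 0% = growth equal to vehicle treated cultures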; settings: S. cerevisiae cln2 rad14 strain, stronger effect = higher value
# Outline: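 cln2 rad14 yeast strain; compound exposure; growth inhibition read vs vehicle controls.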
# [5] = NCI Yeast Anticancer Drug Screen. Data for the bub3 strain (AID 167); settings: S. cerevisiae bub3 mutant strain, stronger effect = higher value
# Outline: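 Steps: expose the mutant yeast strain to compound; grow alongside vehicle-treated cultures; measure growth; express inhibition against the vehicle cultures.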
# [6] = NCI Yeast Anticancer Drug Screen. Data for the mlh1 rad18 strain (AID 175); settings: S. cerevisiae mlh1 rad18 strain growth inhibition, stronger effect = higher value
# Outline: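 Yeast w/ defined DNA-repair lesions; compound exposure; growth vs vehicle controls → % inhibition.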
# [7] = at 5.0 µM (retest, dose inferred, filed as 0.5)
# [8] = at 50.0 µM (retest, dose inferred, filed as 5.0)
SMILES,"growth inhibition [1, 7]","growth inhibition [1, 8]",growth inhibition ([1]; at 50.0 µM),"growth inhibition [2, 7] [%]","growth inhibition [2, 8]",growth inhibition ([2]; at 50.0 µM),"growth inhibition [3, 7] [%]","growth inhibition [3, 8]",growth inhibition ([3]; at 50.0 µM),"growth inhibition [4, 7] [%]","growth inhibition [4, 8]",growth inhibition ([4]; at 50.0 µM),"growth inhibition [5, 7]","growth inhibition [5, 8]",growth inhibition ([5]; at 50.0 µM),"growth inhibition [6, 7]","growth inhibition [6, 8]",growth inhibition ([6]; at 50.0 µM)
CN(C)C(=S)SN(C)C(=O)Nc1ccccc1,-5%,96% (active),70.3% (active),-7,96% (active),73% (active),-6,96% (active),94% (active),-13,95% (active),-9%,-4%,95% (active),92.2% (active),-3%,96% (active),86.1% (active)
COC(=O)c1nc(=S)[nH]c(C(=O)OC)c1C(=O)c1ccc([N+](=O)[O-])cc1,5%,84% (active),96.8% (active),-8,64%,49.4%,-5,80% (active),96.5% (active),2,70% (active),31.1%,5%,93% (active),61.1%,-2%,93% (active),91% (active)
NCC(O)CSc1ccc(Cl)c(Cl)c1 (configuration not stated),2%,11%,8.95%,-2,-4%,14.2%,1,16%,18.8%,5,9%,74.8% (active),3%,3%,17.2%,4%,7%,11.4%
COc1ccc(C2=Nc3cc(C)c(C)cc3NC(c3ccccc3)C2)cc1 (configuration not stated),11%,11%,43.2%,7,7%,69.8%,21,21%,66.9%,1,1%,9.5%,35%,35%,74.7% (active),19%,19%,51%
O=C1c2ccccc2SCC12OC2c1ccc(Cl)cc1 (configuration not stated),9%,85% (active),95% (active),4,88% (active),93.5% (active),16,92% (active),95.5% (active),1,87% (active),92% (active),21%,91% (active),94.9% (active),12%,91% (active),95.1% (active)
CC1(c2ccc(O)cc2)CC(C)(c2ccc(O)cc2)C1 (configuration not stated),81% (active),93% (active),94.8% (active),32,82% (active),93.2% (active),67,91% (active),91.9% (active),41,87% (active),94.2% (active),87% (active),91% (active),95.2% (active),86% (active),89% (active),92.8% (active)
COC(=O)CSc1nc2ccccc2[nH]1,-146%,-48%,27%,-48,-47%,-11.8%,-64,-39%,-6.2%,-50,-59%,-27.1%,-63%,-46%,-19.6%,-119%,-119%,-29.6%
Cc1cc(Br)cc(C(=O)Cl)c1O,-159%,-90%,32.5%,-51,-24%,22%,-68,-54%,30.2%,-69,-11%,28.7%,-74%,-47%,5.9%,-150%,-67%,34.7%
O=C(CCC1OCCO1)Nc1cc(NCc2ccccc2)ccc1OCc1ccccc1,1%,48%,71.2% (active),2,69%,57%,-173,73% (active),89.4% (active),0,16%,43.7%,0%,39%,65%,16%,68%,70.2% (active)
